HCT116 bCat-KO – beta-catenin-lacking colon tumor cell growth suppression; HCT116 beta-catenin knockout viability, CellTiter-Glo, 60 h; hits give low values; viability, % at 10 µM; actives 1.5% (n = 140,000);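 active means viability at or under a set limit, the compound median less 4 SD, cut at about 6% in these data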;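 further: 0% = Hyamine 1622 control at 20 µM and 100% = untreated cell control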
ROMK mod – modulates human ROMK potassium channel activity; actives 2% (n = 130,000); B-score at 10 µM; Tet-inducible ROMK, thallium flux fluorescence; actives lie on both sides;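 active means signal ratio slope over the read window, or its plate-corrected B-score, at least 3 SD from the plate mean, either direction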;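 further: B-score of the F/F0 ratio slope over 7 to 12 s after thallium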
Lmaj promast – inhibitors of Leishmania major promastigote growth; Leishmania major promastigotes, resazurin fluorescence viability; inhibition, % at 10 µM; actives 9% (n = 200,000); in the data active means inhibition above about 50%;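 further: promastigotes grown with compound for 44 hours at 28 °C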
INS promoter inh – TRM-6 insulin promoter activity inhibition. TRM-6 cells (human fetal islet line), insulin promoter-eGFP reporter, imaging; reporter expression induced with tamoxifen. actives 0.9% (n = 130,000). inhibition, % at 2 µM. AID 1273;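 active means inhibition above the mean plus 3 SD, with well images judged a real hit on visual review, cut at about 60% in these data, passing the limit was not always enough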
p97 ATPase inh – blocks human p97 ATPase activity. AID 1481. P55072. actives 0.42% (n = 220,000). inhibition, % at 8 µM. recombinant p97 ATPase, Kinase-Glo ATP luminescence, 3 h; in the data active means inhibition above about 15%;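 further: 0% = DMSO vehicle and 100% = wells lacking enzyme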
PTEN del growth – PTEN-deleted cell growth suppression | HCT116 PTEN-null viability, CellTiter-Glo, 60 h; hits give low values | viability, % at 10 µM | actives 1.2% (n = 140,000);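 active means viability at or below a set limit, 4 SD under the median of all tested compounds, cut at about 3.7% in these data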;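 further: PTEN knockout HCT116 line with beta catenin targeted HCT116 as companion control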
* marks the source's active call; other numbers are inactive results. Sampled rows, rich in hits. Any-hit rate of the full collection: about 10%.

For CCOc1cc(C2NC(=O)NC(c3ccccc3)=C2C(=O)c2ccccc2)c(Br)cc1OCC(=O)O (stereo unspecified) the results were Lmaj promast -7.3 and p97 ATPase inh 5.0.
O=C(Nc1cccc(Cl)c1)Nc1cccc(Cl)c1 was read as HCT116 bCat-KO 85.7, Lmaj promast -3.0, INS promoter inh -100.0, p97 ATPase inh -4.6 and PTEN del growth 69.6.
COc1ccc(C)cc1NC(=O)COCC(=O)O was read as HCT116 bCat-KO 99.9, Lmaj promast -1.6, INS promoter inh 31.6, p97 ATPase inh 1.9 and PTEN del growth 106.0.
O=C(CNC(=O)c1ccccc1F)NCCOc1ccccc1Cl was read as HCT116 bCat-KO 98.8, ROMK mod 0.274, Lmaj promast -5.8, INS promoter inh -29.0, p97 ATPase inh -5.2 and PTEN del growth 89.6.
CCCOc1ccccc1C1C(C(=O)OC)=CN(C(C)C)C=C1C(=O)OC was read as HCT116 bCat-KO 76.2, Lmaj promast 100.0*, INS promoter inh 36.4, p97 ATPase inh 4.1 and PTEN del growth 56.2.
For COCCn1c(=N)c(C(=O)NCCc2ccccc2)cc2c(=O)n3cccc(C)c3nc21 the results were Lmaj promast 10.7, INS promoter inh 5.4 and p97 ATPase inh 4.0.
For COC(=O)C1=CN(C)C=C(C(=O)OC)C1c1ccccc1Cl the results were HCT116 bCat-KO 92.3, ROMK mod -0.189, Lmaj promast 5.0, INS promoter inh 20.0, p97 ATPase inh 1.9 and PTEN del growth 97.5.
Screening COc1ccc(-c2c(C)oc3c(CN4CCN(C)CC4)c(O)ccc3c2=O)cc1 returned HCT116 bCat-KO 87.1, Lmaj promast 99.1*, p97 ATPase inh -2.7 and PTEN del growth 104.9.
Oc1c(N=NC(=S)Nc2ccccc2F)c2ccccc2n1Cc1ccc(F)cc1 was read as ROMK mod -0.052, Lmaj promast 90.7*, INS promoter inh 7.1 and p97 ATPase inh 4.5.
`O=C(NC1CCN(Cc2ccccc2)CC1)C12CC3CC(CC(C3)C1)C2` gave HCT116 bCat-KO 81.9, Lmaj promast 88.2*, INS promoter inh 3.5, p97 ATPase inh 4.7 and PTEN del growth 96.2.
Screening N#C/C(=C\c1ccccc1)C(=O)NC(=O)Oc1ccccc1 returned HCT116 bCat-KO 96.0, ROMK mod 0.00198, Lmaj promast -5.2, INS promoter inh -3.2, p97 ATPase inh 0.2 and PTEN del growth 98.7.
Screening Cc1nn(C)c2ncc(C(N)=O)c(Oc3ccc(Cl)cc3)c12 returned p97 ATPase inh 4.3.
CCCc1cc(=O)oc2cc(OCC(=O)NCc3cccs3)ccc12 was read as HCT116 bCat-KO 102.2, ROMK mod 1.34, Lmaj promast 70.6*, INS promoter inh -27.0, p97 ATPase inh 1.4 and PTEN del growth 103.9.
CCCCNCCOCCOc1ccc(Cl)cc1Br was read as HCT116 bCat-KO 56.9, ROMK mod -2.75, Lmaj promast 99.6*, INS promoter inh -100.0, p97 ATPase inh -7.5 and PTEN del growth 55.5.
Screening COc1ccc(OCC(=O)N2c3ccc(C)cc3C3CN(C)CCC32)cc1 (stereo unspecified) returned ROMK mod 0.0236, Lmaj promast 2.1, INS promoter inh -29.7 and p97 ATPase inh -2.3.
Screening CCCCNC(=O)CCn1c(=O)c2ccccc2n(Cc2ccc(Cl)cc2)c1=O returned HCT116 bCat-KO 23.0, ROMK mod 0.0183, Lmaj promast 56.8*, INS promoter inh -34.5, p97 ATPase inh 0.6 and PTEN del growth 11.2.
Cc1cc(N=Nc2ccccc2)c(NCC(O)C(O)C(O)CO)cc1C (stereo unspecified) was read as ROMK mod -0.638, Lmaj promast -1.2, INS promoter inh 82.3* and p97 ATPase inh -0.8.
`CC(Cl)C(=O)Nc1ncc(C(F)(F)F)cc1Cl` (stereo unspecified) gave HCT116 bCat-KO 103.6, ROMK mod -0.247, Lmaj promast -26.5, INS promoter inh 34.3, p97 ATPase inh 2.3 and PTEN del growth 103.5.
`CCCn1c(SCC(=O)NCc2ccc(OC)cc2)n[nH]c1=O` gave ROMK mod 0.0954, Lmaj promast -8.3, INS promoter inh -42.9 and p97 ATPase inh -2.9.
